NPC1 prom act – activators of NPC1 promoter | Huh7 NPC1 promoter luciferase reporter, 24 h | Potency, µM (highest dose often 9.22 µM), actives largely listed as activators | 320,000 compounds, 2.4% hits | AID 485313; note: nearly all actives have a fitted effect of over 60% in size
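Luminescence from an NPC1 promoter-driven luciferase reporter in stably transfected Huh7 cells was measured after 24 h compound treatment at 37 °C, followed by 10 min ambient incubation with luciferase detection reagent.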
SMN2 splice up – increases expression of the SMN2 splice variant. AID 1458. Potency, µM (series often up to 46.1 µM), actives largely listed as activators. 210,000 compounds, 2.8% hits. HEK293 SMN2-luciferase splicing reporter, luminescence, 30-36 h; note: nearly all actives have a fitted effect of over 55% in size
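HEK293 cells carry an SMN2 minigene-luciferase reporter in which exon 7 inclusion puts luciferase in frame. Cells were seeded at 2000 cells/well, attached for 10-12 hours, then exposed to compounds for 30-36 hours at 37C before ONE-Glo luminescence.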
FLuc modulator – inhibits or activates purified firefly luciferase, miR-21 counter-screen | 360,000 compounds, 6.9% hits | purified FLuc, Km substrates, luminescence inhibition | P08659 | Potency, µM (doses to about 57.5 µM), hits mostly inhibitors; note: nearly all actives have a fitted effect of over 55% in size
Target sequence (P08659 whole entry, looked up): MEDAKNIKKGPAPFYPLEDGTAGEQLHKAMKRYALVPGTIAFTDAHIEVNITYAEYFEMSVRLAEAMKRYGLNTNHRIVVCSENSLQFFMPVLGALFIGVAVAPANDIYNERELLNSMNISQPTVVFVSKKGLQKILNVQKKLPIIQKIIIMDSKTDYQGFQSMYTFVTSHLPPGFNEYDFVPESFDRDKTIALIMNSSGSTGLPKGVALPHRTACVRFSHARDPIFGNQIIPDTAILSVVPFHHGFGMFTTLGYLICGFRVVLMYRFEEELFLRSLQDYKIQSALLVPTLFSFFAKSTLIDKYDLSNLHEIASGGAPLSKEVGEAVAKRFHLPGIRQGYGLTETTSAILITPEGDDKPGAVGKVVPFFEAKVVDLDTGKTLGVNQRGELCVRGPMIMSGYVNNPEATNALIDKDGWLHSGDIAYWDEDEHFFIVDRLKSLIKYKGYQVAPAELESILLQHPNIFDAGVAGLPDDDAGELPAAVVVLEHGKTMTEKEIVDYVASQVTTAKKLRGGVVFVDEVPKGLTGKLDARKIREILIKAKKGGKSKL
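Purified P. pyralis luciferase, 10 nM final, with Km-level 10 uM D-luciferin and 10 uM ATP in 50 mM Tris acetate pH 7.5, 10 mM Mg acetate, 0.01% Tween-20, 0.05% BSA; 6-point qHTS titration about 60 µM downward; luminescence read.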
Rab9 prom act – Rab9 promoter activation. Huh7 Rab9 promoter-luciferase reporter, luminescence, 24 h. 320,000 compounds, 2.8% hits. Potency, µM (doses to about 9.22 µM), actives largely listed as activators; note: nearly all actives have a fitted effect of over 60% in size
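Quantitative HTS format; Huh7 Rab9-luciferase reporter cells (1500/well) receive compound 2 h post-plating, incubate 24 h at 37 °C, then get luciferase reagent for 10 min before luminescence reading.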
ELG1 genotox – induces genotoxicity in HEK293T cells with luciferase-tagged ELG1. AID 504466. Potency, µM (doses to about 46 µM), hits mostly activators. 330,000 compounds, 1.3% hits. HEK293T ELG1-luciferase reporter, luminescence, 16 h; note: nearly all actives have a fitted effect of over 60% in size
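ELG1-luciferase HEK293T cells, 2,000/well; compound pinned in; 16 hr, 37 °C, 5% CO2; ONE-Glo, 30 min RT; luminescence on CCD imager.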
ELG1 DNA repair – blocks ELG1-dependent DNA repair in HEK293T cells; HEK293T ELG1-luciferase reporter, luminescence, 16 h; DNA damage induced by 5-fluorouridine; Potency, µM (series often up to 46.1 µM), most hits filed as inhibitors; 330,000 compounds, 2.3% hits; AID 504467; note: nearly all actives have a fitted effect of over 55% in size
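DMSO vehicle served as the neutral condition. Each well held 2,000 cells given 5-fluorouridine plus compound; after 16 hr at 37 °C/5% CO2, ONE-Glo was added and luciferase measured 30 min later.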
Hits are given with their value; - = inactive; ? = inconclusive; . = no result given; [ ] = another dose, or the depositor's remark. Compounds with a hit are over-represented: about 9.2% of the library has one in this group of screens. Calls come from the whole dose curve; as a rule, active = well fitted curve in the direction sought with a large enough effect; inconclusive = small, poorly fitted or top-dose-only effect, or another doubt; inactive = no such curve, though single readings can be large; an effect the other way counts as inactive or inconclusive.

SMILES | NPC1 prom act | SMN2 splice up | FLuc modulator | Rab9 prom act | ELG1 genotox | ELG1 DNA repair
CC(C)(C)c1ccc(C(=O)CCC(=O)OCC(=O)NCCc2ccc(S(N)(=O)=O)cc2)cc1 | - | . | 12µM | - | - | -
c1ccc(-c2csc(NNC3=NCCCCC3)n2)cc1 | - | - | 15µM | - | ? | ?
CCOC(=O)c1csc(NC(=O)C2CCCCC2)n1 | - | ? | ? | - | ? | ?
COc1ccc(C)cc1C1=Nc2ccccc2C1(C)C | - | - | - | - | - | -
COc1cc(C(=O)NNC(=O)c2ccccc2OCc2c(C)noc2C)cc(OC)c1OC | - | . | - | - | - | -
COc1ccc(C(=O)Nc2ccc3oc(-c4cccnc4)nc3c2)cc1 | . | - | ? | . | . | .
COc1cc2c(cc1OC)-c1cc(OCc3ccccc3Cl)nc(=O)n1CC2 | - | ? | ? | ? | - | 16µM
CCCNC(=O)C1CC(=O)N(c2ccc(OCc3ccc(F)cc3)cc2)C1 (stereo not drawn) | 0.63µM | . | 4.8µM | 0.89µM | 6.5µM | ?
O=C(Nc1ccc2ccccc2c1)c1ccccc1O | 3.98µM | . | 0.301µM | 3.55µM | 0.231µM | ?
O=c1sc2ccccc2n1COc1ccccc1 | - | - | - | - | - | -
O=C(Nc1cccc2ccccc12)N1CCOCC1 | - | - | - | - | - | -
CCN(CC)c1ccc(C(=O)NNC(=O)CN2C(=O)NC3(CCCCC3)C2=O)cc1 | - | . | 9.53µM | - | - | -
Cc1nc(S/C(=C/c2ccc(-c3cc(Cl)ccc3C)o2)C(=O)O)n[nH]1 | - | . | 27µM | - | - | -
CC(C)c1ccc(Nc2ncnc3c2nc2n3CCCC2)cc1 | . | . | 5.36µM | . | . | .
COc1c(C(=O)Nc2ccc(Cc3ccncc3)cc2)ccc2ccccc12 | - | - | 19µM | - | - | ?
O=C(NCCC1=CCCCC1)c1cnc2n(c1=O)CCS2 | ? | 11.2µM | ? | ? | ? | ?
CC(=O)c1ccc(-c2ccc(/C=C(/Sc3n[nH]c(C)n3)C(=O)O)o2)cc1 | - | . | 6µM | - | - | -
COC(=O)c1ccccc1NC(=O)c1ccc2c(c1)OCCO2 | - | ? | ? | - | - | -
COc1ccc(CN2COc3ccc4c(C)cc(=O)oc4c3C2)cc1 | . | . | - | . | . | .
CCn1c(C)cc(C=C2C(=O)c3ccccc3C2=O)c1C | ? | ? | 0.477µM | ? | ? | ?
CC(C)n1cnc2c(oc3ccccc32)c1=O | - | . | 16.9µM | - | - | ?
O=C(Nc1ccc(C(F)(F)F)cc1)C1CCCN(c2cnccn2)C1 (stereo not drawn) | . | - | - | . | . | .
Cc1ccc(CNC(=O)Cn2c(=O)n(-c3ccc(Cl)cc3)c(=O)c3c(C)c(C)sc32)cc1 | . | - | - | . | . | .
Cc1c(Cl)cccc1Nc1nc(NCCO)c2ccccc2n1 | - | . | 15µM | - | - | -
CCOC(=O)NNC(=O)CCn1c2c(c3ccccc31)CCCC2 | - | . | - | - | - | 18µM
SMILES | NPC1 prom act | SMN2 splice up | FLuc modulator | Rab9 prom act | ELG1 genotox | ELG1 DNA repair
Oc1cc(-n2cccn2)c(O)cc1-n1cccn1 | - | . | 17µM | - | ? | ?
CCC1(c2ccccc2)NC(=O)N(CC(=O)Nc2ccc(S(N)(=O)=O)cc2)C1=O (stereo not drawn) | - | . | - | - | - | -
CCOc1c(CC2C(=O)Nc3ccc(Br)cc32)cccc1OC (stereo not drawn) | . | . | - | . | . | .
O=C(Nc1cccc(O)c1)c1ccc(C(F)(F)F)cc1 | ? | . | 12µM | ? | - | ?
CC1=NN(c2ccccc2)C(=O)/C1=C\c1c(C)[nH]n(-c2ccccc2)c1=O | - | - | ? | - | - | -
O=C(COC(=O)c1cc(S(=O)(=O)Nc2ccccc2Cl)ccc1O)Nc1nc2ccccc2s1 | - | - | 21µM | ? | - | ?
Cc1ccc2nc(-c3cccc(NC(=O)c4cccc5ccccc45)c3)oc2c1 | . | - | 2.1µM | . | . | .
COCc1cc(C)nc2sc(C(=O)Nc3ccccc3OC)c(N)c12 | - | . | 16.9µM | - | - | ?
O/N=C1/CC/C(=N\O)c2nn(-c3ccccc3)nc21 | - | ? | ? | - | - | -
Cc1ccc(OCCn2c(=O)sc3ccccc32)cc1 | 3.5µM | 13µM | 6.7µM | ? | ? | ?
Cc1c(/C=N\NC(=O)c2c[nH]c3ccccc23)cnn1C | - | - | 12µM | - | - | ?
O=C(Nc1nc(=S)ss1)c1ccc(Cl)cc1Cl | ? | ? | 15.1µM | ? | - | ?
Cc1cccc(-c2noc(CN(C(=O)c3c(-c4ccccc4Cl)noc3C)C(C)C)n2)c1 | - | - | - | - | - | 21µM
Nc1cc(N)nc(SCC(=O)N2CCN(S(=O)(=O)c3ccccc3)CC2)n1 | - | . | - | - | - | -
O=S(=O)(c1ccc2c(c1)OCCO2)N1CCC(c2nc3ccccc3[nH]2)CC1 | - | - | - | - | - | ?
COc1ccc2c(=O)c(OC)c(-c3ccccc3)oc2c1 | . | - | . | . | . | .
Cc1[nH]c2ccccc2c1C(=O)COC(=O)c1nccnc1N | - | . | ? | - | - | ?
COc1ccc(/C=C/c2nnc(NC(=O)COc3ccc(C)cc3)s2)cc1 | - | 5µM | - | - | - | -
COc1cc(/C=C/c2ccc3cccc(O)c3n2)cc(Cl)c1OC | 0.63µM | . | 2.7µM | 0.71µM | 21µM | ?
O=C(Nc1ccc(S(=O)(=O)N2CCCC2)cc1)c1ccc2c(=O)n3c(nc2c1)CCCCC3 | - | - | - | - | - | 10.3µM
COc1ccc(-n2nc(C(=O)O)c(=O)n(C)c2=O)cc1 | . | - | - | . | . | .
COc1ccc(-c2coc3cc(O)ccc3c2=O)c(O)c1O | . | - | . | . | . | .
Cc1cc(=O)[nH]c(SCc2cn3ccccc3n2)n1 | - | - | - | - | - | ?
Cc1nc2sc3c(c2c(=O)o1)CCCC3 | - | - | - | - | - | -
COc1ccc(N=Cc2c(O)cc(C)oc2=O)cc1 | - | - | 12µM | - | - | -
O=C(CCNC(=O)c1ccc([N+](=O)[O-])cc1)NCCC1=CCCCC1 | - | . | - | - | - | -
CCCC(=O)Nc1nnc(/C=C/c2ccc(OC)cc2)s1 | - | . | ? | - | - | -
Cc1cccc(NC(=O)c2ccc3c(Cl)c4c(nc3c2)CCCC4)n1 | 1.12µM | 3.16µM | 0.675µM | 0.562µM | 2.91µM | ?
Cc1ccc(-c2csc(NC(=O)c3c(C)noc3C)n2)cc1C | - | . | ? | - | - | -
Cc1ccc2c(COC(=O)c3ccc(C)c(C)c3)cc(=O)oc2c1 | - | . | - | ? | - | ?
